Shown are actives, neighbours in structure and some others; about 19% of the full set was active somewhere.
TDP1 cell noCPT: qHTS for Inhibitors of human tyrosyl-DNA phosphodiesterase 1 (TDP1): qHTS in cells in absence of CPT. DT40 Tdp1-/- hTDP1 cells, no CPT, ATP luminescence, 48 h. Potency, µM (highest dose often 46.2 µM), for inactives: at the top dose activity change, negative = growth inhibition, hits mostly inhibitors. hit rate 15% among 420,000. AID 686978, 2013; also: potency is read from the fitted curve at half-maximal effect; % is scaled to controls: 0 for no effect and ±100 for the full control effect; nearly all actives have a fitted effect of over 55% in size
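Compound effects on proliferation are scored in DT40 Tdp1-/-;hTDP1 cells in the absence of CPT. ATP levels (CellTiter-Glo luminescence) are recorded after a ≥48 hr, 37 °C incubation.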
IL1B secr inh: blocks inflammasome-driven IL-1 beta release. THP-1 LPS/ATP IL-1B secretion, AlphaLISA, 16 h; hits give low values. activity change, % at 57.5 µM. hit rate 4.7% among 360,000. AID 743279; in the data active = activity change below about -50%; inconclusive = mostly about -30% to -49%; also: % is scaled to controls: 0 for no effect and ±100 for the full control effect
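THP-1 cells pretreated 1 hr with compounds (up to 57.5 uM final), then stimulated with LPS (250 ng/mL final) plus ATP (1.25 mM final); secreted IL-1B measured by AlphaLISA after 16 hr, decreased signal indicating inhibition.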
MCF10A rerep: induces DNA re-replication in MCF 10a normal breast cells | MCF 10A DNA re-replication, Hoechst nuclear intensity, 48 h | Potency, µM (titrated, usually from 46.1 µM), for inactives: top-dose activity, positive = re-replication, usual class: activators | AID 624296 | hit rate 2.9% among 350,000; also: potency is read from the fitted curve at half-maximal effect; % of control where 0% means no effect; nearly all actives have a fitted effect of over 50% in size
TDP1 cell CPT: DT40-hTDP1 cell growth loss with CPT; AID 686979; chicken DT40 Tdp1-/-;hTDP1 cells + 20 nM CPT, ATP luminescence, 48 h; hit rate 12% among 420,000; Potency, µM (titrated, usually from 46.2 µM), for inactives: at the top dose activity change, negative = growth inhibition, hits mostly inhibitors; also: potency is read from the fitted curve at half-maximal effect; % is scaled to controls: 0 for no effect and ±100 for the full control effect; nearly all actives have a fitted effect of over 55% in size
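Chicken DT40 Tdp1-/- cells stably complemented with human TDP1 were seeded at 400 cells/well in medium containing 20 nM camptothecin, exposed to pin-transferred compounds, and grown at 37 °C for at least 48 hr. Viability was read as ATP luminescence.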
Chronic BCR inh: inhibitors of chronic active B-cell receptor signaling; ABC-DLBCL IkBa-CBG/CBR reporter, luminescence ratio, 4 h; Potency, µM (doses to about 46.1 µM), without a hit: at the highest dose activity change, negative = inhibition, usual class: inhibitors; hit rate 0.05% among 340,000; active = well fitted inhibition curve with a large enough effect in the signal ratio, with a control signal flat, not every such curve was filed as active; inconclusive = small, poorly fitted or top-dose-only effect, or effect the other way, or a change in a side signal; the % refers to the signal ratio;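 also: potency is read from the fitted curve at half-maximal effect; plate controls were basal doxycycline-induced cells for no effect and cells given 10 µM MG132 for full effect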
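Doxycycline induced both beetle luciferases in TMD8 lymphoma cells; IKK-driven degradation limits the IkappaBalpha-fused green signal, while red luminescence normalises for cell number and nonspecific effects. Compounds tested up to 46 uM, 4 hrs.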
SW480 rerep: inducers of DNA re-replication in SW480 colon cancer cells; hit rate 1.8% among 340,000; SW480 DNA re-replication, Hoechst DNA content imaging, 48 h; Potency, µM (titrated, usually from 46.1 µM), inactives show top-dose re-replication activation, usual class: activators; also: potency is read from the fitted curve at half-maximal effect; % of control where 0% means no effect; nearly all actives have a fitted effect of over 55% in size
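Image-based read-out: total Hoechst fluorescence of nuclei (405 nm excitation, 500-530 nm emission), with hits raising the fraction of high-intensity nuclei. SW480 colon cells incubated 48 hr with compounds at 37 C.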
Numbers without * were called inactive. Unless noted, calls follow the shape of the dose curve; as a rule, active = well fitted curve in the direction sought with a large enough effect; inconclusive = small, poorly fitted or top-dose-only effect, or another doubt; inactive = no such curve, though single readings can be large; an effect the other way counts as inactive or inconclusive.

For Cc1csc(N/N=C/c2ccccn2)n1 the results were TDP1 cell noCPT 0.46µM*, IL1B secr inh -100*, MCF10A rerep inconclusive, TDP1 cell CPT 0.58µM*, Chronic BCR inh inconclusive and SW480 rerep 3.7µM*.
For CC(=O)c1ccc(NC(=O)c2ccc(-c3nc(COc4ccc(C)cc4)c(C)o3)cc2)cc1 the results were TDP1 cell noCPT -8% and TDP1 cell CPT -5%.
Screening COc1ccc(CNC(=O)C2CCCN2C(=O)Nc2cccc(Cl)c2)cc1 (centres undefined) returned TDP1 cell noCPT inconclusive, IL1B secr inh -9 and TDP1 cell CPT -16%.
`Cc1ccc(/C=C/C(=O)N2CCN(Cc3ccccc3)CC2)o1` gave TDP1 cell noCPT inconclusive, IL1B secr inh -26, MCF10A rerep 5%, TDP1 cell CPT inconclusive, Chronic BCR inh inconclusive and SW480 rerep 0%.
Screening Cc1ccc(-c2nc(Nc3cccc(O)c3)c3ccccc3n2)cc1 returned TDP1 cell noCPT 23µM*, IL1B secr inh inconclusive, MCF10A rerep inconclusive, TDP1 cell CPT 21µM*, Chronic BCR inh 1% and SW480 rerep -8%.
Screening COCCNc1ncnc2ccc(-c3ccccc3C)cc12 returned TDP1 cell noCPT 21µM* and TDP1 cell CPT 10µM*.
`O=C1NC(=O)C(Cc2ccc(O)cc2)N1` (centres undefined) gave TDP1 cell noCPT 15%, IL1B secr inh 6, MCF10A rerep 47%, TDP1 cell CPT 7% and SW480 rerep -11%.
For Cc1sc2c(c1C)c(=O)n(-c1ccccc1)c(=O)n2CC(=O)c1ccc(Cl)cc1 the results were TDP1 cell noCPT 16µM* and TDP1 cell CPT inconclusive.
For CC(O)(c1ccccc1)c1nc(-c2ccc(Cl)cc2)cs1 (centres undefined) the results were TDP1 cell noCPT inconclusive, IL1B secr inh -6 and TDP1 cell CPT inconclusive.
COc1ccccc1NC(=O)c1sc(NC(=O)c2ccco2)c(C#N)c1C was read as TDP1 cell noCPT -20%, IL1B secr inh -7, MCF10A rerep 16µM*, TDP1 cell CPT -17%, Chronic BCR inh inconclusive and SW480 rerep inconclusive.
For Cc1ccc(S(=O)(=O)Nc2cc(Cl)c(O)c3ncccc23)cc1 the results were TDP1 cell noCPT 5.2µM*, IL1B secr inh 50, MCF10A rerep inconclusive, TDP1 cell CPT 2.3µM*, Chronic BCR inh -11% and SW480 rerep 5.2µM*.
CCNCc1ccc(OCc2ccccc2F)c(OC)c1 was read as TDP1 cell noCPT inconclusive, IL1B secr inh -25, MCF10A rerep inconclusive, TDP1 cell CPT -27%, Chronic BCR inh 0% and SW480 rerep 11%.
NN1C(=O)NC(c2ccccc2)(c2ccccc2)C1=O was read as TDP1 cell noCPT 16%, IL1B secr inh 0, MCF10A rerep 0.73µM*, TDP1 cell CPT -6%, Chronic BCR inh 1% and SW480 rerep 11%.
For COc1cc2ccc(=O)oc2c(CC=C(C)C)c1OC the results were TDP1 cell noCPT -20%, IL1B secr inh -12, MCF10A rerep -1%, TDP1 cell CPT -25%, Chronic BCR inh 5% and SW480 rerep 0%.
`Cc1csc(NC(=O)C(NC(=O)c2ccccc2F)C(C)C)n1` (centres undefined) gave TDP1 cell noCPT 21µM*, IL1B secr inh 1, MCF10A rerep -16%, TDP1 cell CPT inconclusive, Chronic BCR inh 5% and SW480 rerep -3%.
For COc1ccnc(N2CCN(c3ccc(Cl)cc3)CC2)c1C#N the results were TDP1 cell noCPT inconclusive, IL1B secr inh -12, MCF10A rerep -2%, TDP1 cell CPT -20%, Chronic BCR inh 4% and SW480 rerep -4%.
`O=C(COC(=O)CCc1nc2ccccc2c(=O)[nH]1)Nc1ccccc1OC(F)F` gave TDP1 cell noCPT 18%, IL1B secr inh 6, MCF10A rerep -2%, TDP1 cell CPT 3%, Chronic BCR inh 0% and SW480 rerep -20%.
Screening N#C/C(=C\c1cc(Br)ccc1F)C(=O)NC1CC1 returned TDP1 cell noCPT inconclusive, IL1B secr inh -2, MCF10A rerep inconclusive, TDP1 cell CPT 13µM*, Chronic BCR inh -4% and SW480 rerep 3%.
For O=C(NC1CCCCC1)C(c1cccnc1)N(CCc1ccccc1)C(=O)Cc1cccs1 (centres undefined) the results were TDP1 cell noCPT 10µM*, IL1B secr inh 65, MCF10A rerep 2%, TDP1 cell CPT inconclusive, Chronic BCR inh 0% and SW480 rerep 2%.
Screening Cc1ccccc1C(=O)N[C@H](C(=O)Nc1ccc(Cl)c(Cl)c1)C(C)C returned TDP1 cell noCPT -29%, IL1B secr inh 36, MCF10A rerep 17%, TDP1 cell CPT -18%, Chronic BCR inh 3% and SW480 rerep 15%.
CCOc1ccc(C(=O)Cn2c(=O)n3nc(CCn4nc(C)cc4C)nc3c3cc(OC)c(OC)cc32)cc1 was read as TDP1 cell noCPT -2%, TDP1 cell CPT 14% and Chronic BCR inh -15%.
CCOc1ccccc1N1CC(C(=O)N(CC)CC(=O)Nc2ccc3c(c2)OCCO3)CC1=O (centres undefined) was read as TDP1 cell noCPT -29%, IL1B secr inh 5, MCF10A rerep 2%, TDP1 cell CPT inconclusive, Chronic BCR inh -7% and SW480 rerep 2.3µM*.
For CCc1ccccc1NC(=O)C1CCCN(c2nnc(-n3c(C)ccc3C)s2)C1 (centres undefined) the results were TDP1 cell noCPT 21µM* and TDP1 cell CPT 21µM*.
c1ccc(-n2c(SCc3nc(-c4cccs4)no3)nnc2-c2ccco2)cc1 was read as TDP1 cell noCPT inconclusive, IL1B secr inh -75*, MCF10A rerep 6%, TDP1 cell CPT inconclusive, Chronic BCR inh inconclusive and SW480 rerep -5%.
Screening CC1CCCC/C1=N\NS(=O)(=O)c1ccc(Br)cc1 (centres undefined) returned TDP1 cell noCPT 1%, IL1B secr inh 12, MCF10A rerep -4%, TDP1 cell CPT -3%, Chronic BCR inh 4% and SW480 rerep -11%.
For Cc1ccc(OCCn2cc(/C=C3\C(=O)NN(c4ccccc4)C3=O)c3ccccc32)cc1 the results were TDP1 cell noCPT 26µM*, IL1B secr inh -1, MCF10A rerep 16%, TDP1 cell CPT 16µM*, Chronic BCR inh 2% and SW480 rerep -3%.
Screening COc1ccccc1/C=C/C(=O)Nc1cccc(S(=O)(=O)N2CCOCC2)c1 returned TDP1 cell noCPT inconclusive, IL1B secr inh -23, MCF10A rerep -4%, TDP1 cell CPT inconclusive, Chronic BCR inh 0% and SW480 rerep 1%.

Assay outcomes as filed in PubChem.
